Laboratory results reported in PubChem BioAssay AID2117 (The Scripps Research Institute Molecular Screening Center, 2009).
Activity calls are given as the source filed them. The rule behind the calls is not given here.

The compounds below were run on VP16 (assay: LXR, FXR and VP16 reporter activity, cell-based, luciferase reporter, ROR modulator project, late-stage follow-up (AID 2117)). Settings: cell-based luciferase reporter panel, at 10 µM; fold change: max fold change; inhibition: stronger effect = higher value.

Compound	fold change	inhibition
O=S(=O)(Nc1ccc(C(O)(C(F)(F)F)C(F)(F)F)cc1)c1ccc(Cl)c2nonc12	0.61	39% (inactive)
COC(=O)c1sccc1S(=O)(=O)Nc1ccc(C(O)(C(F)(F)F)C(F)(F)F)cc1	0.94	6%
O=S(=O)(Nc1ccc(C(O)(C(F)(F)F)C(F)(F)F)cc1)c1cccc2ccccc12	0.95	5% (inactive)
CC(C)(C)c1ccc(S(=O)(=O)Nc2ccc(C(O)(C(F)(F)F)C(F)(F)F)cc2)cc1	0.9	10% (inactive)
COc1cccc(S(=O)(=O)Nc2ccc(C(O)(C(F)(F)F)C(F)(F)F)cc2)c1	0.91	9% (inactive)
O=S(=O)(Nc1ccc(C(O)(C(F)(F)F)C(F)(F)F)cc1)c1cccc2cccnc12	1.03	0% (inactive)
